PubChem BioAssay (NCI)
Where “and” joins values, the source holds several entries; their conditions need not be identical. Equal values may be shown once. About 83,000 compounds went through this panel and 20% of them were active in at least one assay; those are over-represented in the sample as a whole.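 Note: values are percent growth. 100 is the growth of untreated cells, values between 100 and 0 indicate rising inhibition; between -100 and 0 indicates cell death.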 Calls of active or inactive are those of the source. How the source made its calls: active means growth percent below 10; inactive means the rest.

Assays:
Assay in all cases: NCI-60 one-dose screen, 48 h (100 = growth as untreated, 0 = no growth, -100 = all killed)
HCT-15 colon = details: 10 µM unless noted
SNB-75 CNS = details: 10 µM unless noted
SNB-19 CNS = details: 10 µM unless noted
U251 CNS = details: 10 µM unless noted
PC-3 prostate = details: 10 µM unless noted
SK-MEL-5 melanoma = details: 10 µM unless noted
UACC-62 melanoma = test system: UACC-62 melanoma
LOX IMVI melanoma = details: 10 µM unless noted
SK-MEL-28 melanoma = details: 10 µM unless noted
HT29 colon = details: 10 µM unless noted

Measured: growth

COC(=O)c1nc(N)nc(C(=O)OC)c1C(=O)c1ccc(F)cc1
inactive: HCT-15 colon 103% | SNB-75 CNS 99.1% | SNB-19 CNS 103% | U251 CNS 102% | PC-3 prostate 104% | SK-MEL-5 melanoma 103% | UACC-62 melanoma; 10 µM unless noted 105% | LOX IMVI melanoma 98.6% | SK-MEL-28 melanoma 115%

O=C1c2cccnc2-c2ncccc21
inactive: SNB-75 CNS 93.8% [100 µM] | SNB-19 CNS 102% [100 µM] | U251 CNS 100% [100 µM] | SK-MEL-5 melanoma 103% [100 µM] | UACC-62 melanoma; 10 µM unless noted 102% [100 µM] | LOX IMVI melanoma 99.7% [100 µM] | SK-MEL-28 melanoma 119% [100 µM]

CCOC(=O)c1ccc(C(=N)N)cc1
inactive: HT29 colon 106% | SNB-75 CNS 100% | SNB-19 CNS 113% | U251 CNS 100% | PC-3 prostate 89.6% | SK-MEL-5 melanoma 107% | UACC-62 melanoma; 10 µM unless noted 108% | LOX IMVI melanoma 97.9% | SK-MEL-28 melanoma 120%

Cn1c(N)c(N=O)c(=O)n(C)c1=O
inactive: SNB-75 CNS 86.9% and 92.6% | SNB-19 CNS 99.8% and 102% | U251 CNS 92.9% and 101% | PC-3 prostate 96.2% and 96.9% | SK-MEL-5 melanoma 137% and 99.6% | UACC-62 melanoma; 10 µM unless noted 103% and 93.1% | LOX IMVI melanoma 100% | SK-MEL-28 melanoma 104% and 100%

CC(=O)/C(N=Nc1ccc(S(=O)(=O)c2ccc(N=N/C(C(C)=O)=C(/C)O)cc2)cc1)=C(\C)O
inactive: HT29 colon 102% | SNB-75 CNS 97.7% | SNB-19 CNS 114% | U251 CNS 101% | PC-3 prostate 92.1% | SK-MEL-5 melanoma 108% | UACC-62 melanoma; 10 µM unless noted 114% | LOX IMVI melanoma 99.1% | SK-MEL-28 melanoma 113%

COc1ccc2nccc(Cl)c2c1
inactive: HT29 colon 104% | SNB-75 CNS 91.1% | SNB-19 CNS 103% | U251 CNS 97.6% | PC-3 prostate 95.3% | SK-MEL-5 melanoma 102% | UACC-62 melanoma; 10 µM unless noted 89.6% | LOX IMVI melanoma 97.9% | SK-MEL-28 melanoma 110%

CCCCC/C(C)=N\NC(N)=S
inactive: HT29 colon 55.3% | SNB-75 CNS 86.6% | SNB-19 CNS 105% | U251 CNS 80.2% | PC-3 prostate 89.4% | SK-MEL-5 melanoma 90% | UACC-62 melanoma; 10 µM unless noted 96.2% | LOX IMVI melanoma 95.6% | SK-MEL-28 melanoma 94.2%

CCN(CC)Cc1cc2[nH]c3c4ccc(Cl)cc4ncc3c2cc1OC
3.79% (active) and 64.8% (inactive): U251 CNS
active: SK-MEL-5 melanoma -97.7% | LOX IMVI melanoma -71.8% and -38.7%
-90% (active) and 115% (inactive): SK-MEL-28 melanoma
inactive: SNB-75 CNS 74.9% and 84.7% | SNB-19 CNS 104% and 103% | PC-3 prostate 52.4% and 70% | UACC-62 melanoma; 10 µM unless noted 35% and 110%

CS(=O)(=O)OCC1NC(=O)C(COS(C)(=O)=O)NC1=O (stereo not given)
inactive: HT29 colon 85.6% and 81.3% | SNB-75 CNS 56.5% and 100% | SNB-19 CNS 105% and 110% | U251 CNS 95.9% and 93.9% | SK-MEL-5 melanoma 96.5% and 103% | UACC-62 melanoma; 10 µM unless noted 101% and 102% | LOX IMVI melanoma 94.1% and 90.5% | SK-MEL-28 melanoma 115% and 112%

CCCC(=O)Oc1ccc2ccccc2c1
inactive: HT29 colon 103% | SNB-19 CNS 101% | U251 CNS 95.5% | PC-3 prostate 73.1% | SK-MEL-5 melanoma 97.3% | UACC-62 melanoma; 10 µM unless noted 100% | LOX IMVI melanoma 101% | SK-MEL-28 melanoma 114%

O=C(O)c1cccc(Br)c1
inactive: HT29 colon 101% and 94.4% | SNB-19 CNS 108% and 105% | U251 CNS 103% and 90.7% | PC-3 prostate 95% and 97.6% | SK-MEL-5 melanoma 104% and 109% | UACC-62 melanoma; 10 µM unless noted 103% and 102% | LOX IMVI melanoma 95.8% and 99.3% | SK-MEL-28 melanoma 112% and 115%

Cc1cc(Cl)nc(Nc2ccccc2)n1
inactive: HT29 colon 104% | SNB-75 CNS 96.2% | SNB-19 CNS 103% | U251 CNS 98.7% | PC-3 prostate 96.8% | SK-MEL-5 melanoma 97.2% | UACC-62 melanoma; 10 µM unless noted 90.2% | LOX IMVI melanoma 97% | SK-MEL-28 melanoma 109%

CCOP(C)(=O)/C(Cc1ccc(OC)c(OC)c1)=N\O (stereo not given)
inactive: SNB-75 CNS 88.7% | SNB-19 CNS 105% | U251 CNS 107% | PC-3 prostate 106% | SK-MEL-5 melanoma 96.1% | UACC-62 melanoma; 10 µM unless noted 96% | LOX IMVI melanoma 96.5% | SK-MEL-28 melanoma 111%

Cc1cc(O)c(C(C)C)cc1N=O
inactive: HT29 colon 114% and 94.1% | SNB-75 CNS 96.7% | SNB-19 CNS 96.1% and 99.4% | U251 CNS 97.6% | PC-3 prostate 109% and 97.6% | SK-MEL-5 melanoma 99.6% and 104% | UACC-62 melanoma; 10 µM unless noted 99.7% and 103% | LOX IMVI melanoma 88.5% and 99.5% | SK-MEL-28 melanoma 110% and 113%

O=c1[nH]nnc2cc(Cl)ccc12
inactive: HT29 colon 109% and 129% | SNB-75 CNS 87.1% and 83% | SNB-19 CNS 104% and 103% | U251 CNS 97.3% and 93.8% | PC-3 prostate 103% and 90.7% | SK-MEL-5 melanoma 100% | UACC-62 melanoma; 10 µM unless noted 99.8% and 101% | LOX IMVI melanoma 101% | SK-MEL-28 melanoma 117% and 109%

Cc1cc2ccccc2c2cc3ccccc3cc12
inactive: HT29 colon 88.3% | SNB-75 CNS 100% | SNB-19 CNS 105% | U251 CNS 102% | PC-3 prostate 90.8% | SK-MEL-5 melanoma 89.8% | UACC-62 melanoma; 10 µM unless noted 87.8% | LOX IMVI melanoma 95.4% | SK-MEL-28 melanoma 107%

CC1(C)CC(=O)NC1=O
inactive: HT29 colon 99.8% | SNB-75 CNS 82% | SNB-19 CNS 101% | U251 CNS 101% | PC-3 prostate 104% | SK-MEL-5 melanoma 100% | UACC-62 melanoma; 10 µM unless noted 99.6% | LOX IMVI melanoma 95.9% | SK-MEL-28 melanoma 105%

Oc1cccnc1CN1CCOCC1
inactive: SNB-75 CNS 88.9% and 81.5% | SNB-19 CNS 101% and 98.9% | U251 CNS 104% and 102% | SK-MEL-5 melanoma 106% and 98.4% | UACC-62 melanoma; 10 µM unless noted 101% and 94.5% | LOX IMVI melanoma 93.1% | SK-MEL-28 melanoma 107% and 105%

N#CC(=S)Nc1ccc(Cl)c(Cl)c1
active: SNB-75 CNS -3.27% | SNB-19 CNS 4.95% | U251 CNS 9.34% | SK-MEL-5 melanoma -61.7% | UACC-62 melanoma; 10 µM 5.74% | UACC-62 melanoma; 100 µM -12.1% and -100%
inactive: HT29 colon 12.5% | SK-MEL-28 melanoma 25.2%

NCCSSC/C=C\CSSCCN
inactive: HT29 colon 106% | SNB-75 CNS 91.6% | SNB-19 CNS 105% | U251 CNS 92.1% | SK-MEL-5 melanoma 97.2% | UACC-62 melanoma; 10 µM unless noted 105% | LOX IMVI melanoma 97.5% | SK-MEL-28 melanoma 115%

CN(C)C(=S)N(C)C
inactive: SNB-19 CNS 110% | U251 CNS 105% | PC-3 prostate 92.9% | SK-MEL-5 melanoma 108% | UACC-62 melanoma; 10 µM unless noted 108% | LOX IMVI melanoma 98.4% | SK-MEL-28 melanoma 118%
